Measurements from publication PMC7862700, “An all-to-all approach to the identification of sequence-specific readers for epigenetic DNA modifications on cytosine”.

Columns and labels:
Experiment in all cases: DAPPL (digital affinity profiling via proximity ligation, sequencing); 10 mM Tris-HCl pH 7.5, 50 mM NaCl, 1 mM DTT, 4% glycerol, room temperature, 30 min; GST-TFs on glutathione beads, 16-mer random dsDNA library, 0.1% formaldehyde crosslink after washing; high values mean tight binding
FLI1 = molecular target: T1, FLI1 (Homo sapiens, UniProt Q01543 1-452); conditions: protein: recombinant; tags: N-terminal GST; dsDNA, one strand shown
T1 sequence: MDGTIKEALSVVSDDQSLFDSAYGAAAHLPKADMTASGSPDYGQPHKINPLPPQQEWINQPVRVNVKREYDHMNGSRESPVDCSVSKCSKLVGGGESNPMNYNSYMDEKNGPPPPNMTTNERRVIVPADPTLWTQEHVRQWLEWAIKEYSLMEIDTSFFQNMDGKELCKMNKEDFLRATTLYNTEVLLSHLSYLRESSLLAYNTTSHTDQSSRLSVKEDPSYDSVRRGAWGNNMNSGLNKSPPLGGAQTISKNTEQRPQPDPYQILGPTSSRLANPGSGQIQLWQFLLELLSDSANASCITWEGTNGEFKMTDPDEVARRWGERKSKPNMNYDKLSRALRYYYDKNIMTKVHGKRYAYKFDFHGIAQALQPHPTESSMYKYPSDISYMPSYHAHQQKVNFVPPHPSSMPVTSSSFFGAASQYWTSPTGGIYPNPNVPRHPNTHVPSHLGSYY
Outline: (§1)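 In yeast, human transcription factors were expressed with a GST fusion, then pulled down on glutathione beads and given DNA barcodes. Pooled with a tag-only sample, they were exposed to 200 nmole of a 16-mer random double-stranded DNA library (Tris/NaCl/DTT/glycerol buffer, room temperature, 30 min), washed, crosslinked with 0.1% formaldehyde, proximity-ligated using BsaI/T4 ligase for 1 h at 37 °C, PCR-amplified and read on an Illumina NextSeq500. Each hexamer's frequency of reads for a factor, divided by the matching frequency for the tag-only sample, gives the binding signal.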

ELK1 = molecular target: T2, ELK1 (Homo sapiens, UniProt P19419 1-428); conditions: protein: recombinant; tags: N-terminal GST; dsDNA, one strand shown
T2 sequence: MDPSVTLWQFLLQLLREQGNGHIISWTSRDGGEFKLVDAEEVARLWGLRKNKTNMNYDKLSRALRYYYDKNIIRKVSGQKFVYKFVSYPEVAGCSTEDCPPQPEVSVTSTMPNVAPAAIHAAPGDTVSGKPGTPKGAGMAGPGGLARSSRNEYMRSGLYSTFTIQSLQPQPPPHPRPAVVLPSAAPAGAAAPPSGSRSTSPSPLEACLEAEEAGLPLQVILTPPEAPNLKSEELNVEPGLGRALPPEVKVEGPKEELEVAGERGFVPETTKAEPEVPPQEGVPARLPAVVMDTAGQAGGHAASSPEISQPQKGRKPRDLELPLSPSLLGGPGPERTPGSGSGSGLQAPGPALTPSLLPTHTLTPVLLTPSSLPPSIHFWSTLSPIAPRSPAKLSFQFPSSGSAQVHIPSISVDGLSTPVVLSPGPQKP
Outline: as §1

GABPA = molecular target: T3, GABPA (Homo sapiens, UniProt Q06546 1-454); conditions: protein: recombinant; tags: N-terminal GST; dsDNA, one strand shown
T3 sequence: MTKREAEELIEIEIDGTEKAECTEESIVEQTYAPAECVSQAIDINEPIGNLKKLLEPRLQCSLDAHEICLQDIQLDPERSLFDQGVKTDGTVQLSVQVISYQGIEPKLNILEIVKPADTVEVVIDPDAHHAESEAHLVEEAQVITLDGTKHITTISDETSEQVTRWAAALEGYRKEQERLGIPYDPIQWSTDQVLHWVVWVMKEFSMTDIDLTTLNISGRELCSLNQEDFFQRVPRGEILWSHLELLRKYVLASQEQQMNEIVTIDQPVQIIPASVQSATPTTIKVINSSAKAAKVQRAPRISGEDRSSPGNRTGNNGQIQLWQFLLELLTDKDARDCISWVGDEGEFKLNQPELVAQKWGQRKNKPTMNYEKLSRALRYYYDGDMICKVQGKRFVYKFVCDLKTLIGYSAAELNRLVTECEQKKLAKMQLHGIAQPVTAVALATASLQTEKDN
Outline: as §1

ERG = molecular target: T4, ERG (Homo sapiens, UniProt P11308 1-479); conditions: protein: recombinant; tags: N-terminal GST; dsDNA, one strand shown
T4 sequence: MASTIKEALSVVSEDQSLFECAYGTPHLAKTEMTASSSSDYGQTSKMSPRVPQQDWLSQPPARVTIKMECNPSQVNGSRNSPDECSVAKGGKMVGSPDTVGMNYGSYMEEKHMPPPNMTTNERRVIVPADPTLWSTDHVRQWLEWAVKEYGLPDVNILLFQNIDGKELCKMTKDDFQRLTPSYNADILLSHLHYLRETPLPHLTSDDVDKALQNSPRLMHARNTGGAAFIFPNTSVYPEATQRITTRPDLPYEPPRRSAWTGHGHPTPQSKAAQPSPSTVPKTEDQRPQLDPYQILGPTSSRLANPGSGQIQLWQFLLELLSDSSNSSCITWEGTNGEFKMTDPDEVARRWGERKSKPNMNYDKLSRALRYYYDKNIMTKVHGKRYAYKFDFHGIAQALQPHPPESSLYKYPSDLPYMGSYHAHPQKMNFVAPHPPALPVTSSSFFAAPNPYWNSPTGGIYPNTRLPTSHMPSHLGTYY
Outline: as §1

ELF1 = ELF1 (Homo sapiens, UniProt P32519 1-619); conditions: protein: recombinant; tags: N-terminal GST; dsDNA, one strand shown
ELF1, sequence (P32519 whole entry): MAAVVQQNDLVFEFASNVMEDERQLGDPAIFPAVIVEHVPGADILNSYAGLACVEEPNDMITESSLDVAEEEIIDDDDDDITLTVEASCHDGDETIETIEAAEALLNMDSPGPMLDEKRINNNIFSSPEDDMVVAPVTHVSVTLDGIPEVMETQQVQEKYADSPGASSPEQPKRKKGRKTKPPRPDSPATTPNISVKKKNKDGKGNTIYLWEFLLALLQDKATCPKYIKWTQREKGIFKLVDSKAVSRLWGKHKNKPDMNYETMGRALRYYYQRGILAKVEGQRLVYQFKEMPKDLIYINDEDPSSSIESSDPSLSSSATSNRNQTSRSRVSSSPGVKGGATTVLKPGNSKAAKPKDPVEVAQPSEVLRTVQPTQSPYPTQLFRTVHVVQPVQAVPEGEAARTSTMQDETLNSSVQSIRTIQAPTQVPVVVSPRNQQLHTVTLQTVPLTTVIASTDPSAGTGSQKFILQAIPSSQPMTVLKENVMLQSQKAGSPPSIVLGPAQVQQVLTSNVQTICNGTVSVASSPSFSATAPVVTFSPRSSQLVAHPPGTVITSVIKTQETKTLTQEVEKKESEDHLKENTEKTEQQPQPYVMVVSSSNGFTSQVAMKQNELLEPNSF
Outline: as §1

EHF = molecular target: T5, EHF (Homo sapiens, UniProt Q9NZC4 1-300); conditions: protein: recombinant; tags: N-terminal GST; dsDNA, one strand shown
T5 sequence: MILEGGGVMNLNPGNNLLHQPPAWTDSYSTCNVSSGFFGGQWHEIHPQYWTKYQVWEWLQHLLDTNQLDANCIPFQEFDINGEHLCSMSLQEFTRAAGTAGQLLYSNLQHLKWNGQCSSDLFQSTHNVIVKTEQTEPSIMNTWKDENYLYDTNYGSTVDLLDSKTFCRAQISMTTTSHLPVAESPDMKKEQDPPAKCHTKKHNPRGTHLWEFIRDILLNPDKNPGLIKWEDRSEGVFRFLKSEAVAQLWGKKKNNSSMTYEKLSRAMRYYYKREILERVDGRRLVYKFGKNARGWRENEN
Outline: as §1

SPI1 = SPI1 (Homo sapiens, UniProt P17947 1-270); conditions: protein: recombinant; tags: N-terminal GST; dsDNA, one strand shown
Outline: as §1

SPIB = SPIB (Homo sapiens, UniProt Q01892 1-262); conditions: protein: recombinant; tags: N-terminal GST; dsDNA, one strand shown
SPIB, sequence (Q01892 whole entry): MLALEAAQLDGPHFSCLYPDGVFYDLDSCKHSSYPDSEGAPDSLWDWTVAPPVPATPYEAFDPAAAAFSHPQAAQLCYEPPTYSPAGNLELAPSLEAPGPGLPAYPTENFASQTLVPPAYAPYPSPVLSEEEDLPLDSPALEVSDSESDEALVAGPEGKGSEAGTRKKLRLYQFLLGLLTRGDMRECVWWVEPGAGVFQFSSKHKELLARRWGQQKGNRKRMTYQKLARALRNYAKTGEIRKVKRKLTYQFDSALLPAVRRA
Outline: as §1

ELK3 = molecular target: T6, ELK3 (Homo sapiens, UniProt P41970 1-407); conditions: protein: recombinant; tags: N-terminal GST; dsDNA, one strand shown
T6 sequence: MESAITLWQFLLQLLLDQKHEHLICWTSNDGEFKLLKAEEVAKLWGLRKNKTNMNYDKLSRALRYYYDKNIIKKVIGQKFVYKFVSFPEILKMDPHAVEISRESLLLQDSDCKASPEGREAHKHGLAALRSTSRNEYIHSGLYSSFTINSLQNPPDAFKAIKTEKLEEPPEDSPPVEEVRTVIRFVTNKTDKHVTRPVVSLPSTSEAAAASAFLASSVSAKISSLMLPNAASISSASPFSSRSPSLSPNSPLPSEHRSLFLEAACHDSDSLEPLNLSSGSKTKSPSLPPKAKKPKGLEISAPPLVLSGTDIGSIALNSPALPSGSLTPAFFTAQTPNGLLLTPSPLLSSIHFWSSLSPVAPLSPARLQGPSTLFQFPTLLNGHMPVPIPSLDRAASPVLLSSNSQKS
Outline: as §1

FEV = molecular target: T7, FEV (Homo sapiens, UniProt Q99581 1-238); conditions: protein: recombinant; tags: N-terminal GST; dsDNA, one strand shown
T7 sequence: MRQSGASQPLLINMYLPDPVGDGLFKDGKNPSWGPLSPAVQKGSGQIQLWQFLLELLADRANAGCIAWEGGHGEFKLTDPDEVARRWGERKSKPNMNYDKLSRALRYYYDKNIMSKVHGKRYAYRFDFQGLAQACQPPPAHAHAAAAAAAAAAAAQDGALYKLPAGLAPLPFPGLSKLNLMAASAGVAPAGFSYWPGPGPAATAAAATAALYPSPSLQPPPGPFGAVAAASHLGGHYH
Outline: as §1

ETV5 = ETV5 (Homo sapiens, UniProt P41161 1-510); conditions: protein: recombinant; tags: N-terminal GST; dsDNA, one strand shown
ETV5, sequence (P41161 whole entry): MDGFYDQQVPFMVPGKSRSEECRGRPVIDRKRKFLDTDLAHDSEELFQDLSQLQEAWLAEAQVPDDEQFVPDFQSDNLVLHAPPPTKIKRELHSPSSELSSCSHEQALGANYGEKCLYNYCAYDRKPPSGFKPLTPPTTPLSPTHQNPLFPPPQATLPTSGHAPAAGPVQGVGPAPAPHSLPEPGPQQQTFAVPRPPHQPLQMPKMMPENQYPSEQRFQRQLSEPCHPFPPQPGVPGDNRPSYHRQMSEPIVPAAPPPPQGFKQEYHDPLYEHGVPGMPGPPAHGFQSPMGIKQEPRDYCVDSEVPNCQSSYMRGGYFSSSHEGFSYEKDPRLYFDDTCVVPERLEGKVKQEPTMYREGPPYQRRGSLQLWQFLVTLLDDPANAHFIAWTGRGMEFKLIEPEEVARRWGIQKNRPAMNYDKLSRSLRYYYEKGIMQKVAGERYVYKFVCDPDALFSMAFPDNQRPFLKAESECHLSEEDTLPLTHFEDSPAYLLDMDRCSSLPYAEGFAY
Outline: as §1

HSF1 = HSF1 (Homo sapiens, UniProt Q00613 1-529); conditions: protein: recombinant; tags: N-terminal GST; chain copies: 3; dsDNA, one strand shown
HSF1, sequence (Q00613 whole entry): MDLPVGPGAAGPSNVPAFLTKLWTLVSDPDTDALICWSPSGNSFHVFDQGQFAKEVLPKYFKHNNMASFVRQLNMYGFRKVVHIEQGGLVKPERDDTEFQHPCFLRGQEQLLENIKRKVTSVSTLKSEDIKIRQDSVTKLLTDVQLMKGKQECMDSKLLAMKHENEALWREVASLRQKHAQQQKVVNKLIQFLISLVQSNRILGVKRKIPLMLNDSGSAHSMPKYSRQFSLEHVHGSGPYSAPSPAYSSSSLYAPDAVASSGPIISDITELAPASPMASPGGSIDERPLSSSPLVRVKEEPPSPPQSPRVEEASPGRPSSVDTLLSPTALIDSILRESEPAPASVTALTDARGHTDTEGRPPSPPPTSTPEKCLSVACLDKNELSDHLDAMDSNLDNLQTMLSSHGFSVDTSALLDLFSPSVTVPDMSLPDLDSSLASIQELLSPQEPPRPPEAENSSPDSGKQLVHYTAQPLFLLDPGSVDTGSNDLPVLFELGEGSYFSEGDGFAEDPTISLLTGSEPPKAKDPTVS
Outline: as §1

SPIC = molecular target: T8, SPIC (Homo sapiens, UniProt Q8N5J4 1-248); conditions: protein: recombinant; tags: N-terminal GST; dsDNA, one strand shown
T8 sequence: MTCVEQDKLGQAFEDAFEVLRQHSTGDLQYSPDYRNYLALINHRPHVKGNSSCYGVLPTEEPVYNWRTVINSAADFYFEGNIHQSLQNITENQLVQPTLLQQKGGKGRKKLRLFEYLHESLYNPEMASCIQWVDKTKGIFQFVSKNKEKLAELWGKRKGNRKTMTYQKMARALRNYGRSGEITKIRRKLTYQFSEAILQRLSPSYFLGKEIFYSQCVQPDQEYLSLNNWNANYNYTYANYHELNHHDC
Outline: as §1

ELF4 = ELF4 (Homo sapiens, UniProt Q99607 1-663); conditions: protein: recombinant; tags: N-terminal GST; dsDNA, one strand shown
ELF4, sequence (Q99607 whole entry): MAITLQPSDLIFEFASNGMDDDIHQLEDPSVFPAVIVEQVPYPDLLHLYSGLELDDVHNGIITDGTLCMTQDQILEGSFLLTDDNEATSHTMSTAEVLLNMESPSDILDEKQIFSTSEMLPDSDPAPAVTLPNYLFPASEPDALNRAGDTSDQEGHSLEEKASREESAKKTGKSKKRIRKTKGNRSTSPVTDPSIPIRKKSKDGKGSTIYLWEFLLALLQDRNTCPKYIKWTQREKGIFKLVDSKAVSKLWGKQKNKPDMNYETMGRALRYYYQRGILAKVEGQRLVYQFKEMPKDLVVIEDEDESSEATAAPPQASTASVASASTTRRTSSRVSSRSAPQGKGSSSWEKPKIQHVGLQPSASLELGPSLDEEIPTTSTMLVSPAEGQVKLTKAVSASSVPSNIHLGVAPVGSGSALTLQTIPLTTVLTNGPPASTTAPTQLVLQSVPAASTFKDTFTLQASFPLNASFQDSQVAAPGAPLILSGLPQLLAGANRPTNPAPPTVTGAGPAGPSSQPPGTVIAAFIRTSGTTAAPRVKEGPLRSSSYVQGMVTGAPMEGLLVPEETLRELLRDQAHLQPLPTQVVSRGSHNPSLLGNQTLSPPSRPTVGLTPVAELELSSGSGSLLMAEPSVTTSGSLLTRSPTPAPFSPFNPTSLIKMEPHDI
Outline: as §1

ELK4 = molecular target: T9, ELK4 (Homo sapiens, UniProt P28324-2 1-405); conditions: protein: recombinant; tags: N-terminal GST; dsDNA, one strand shown
T9 sequence: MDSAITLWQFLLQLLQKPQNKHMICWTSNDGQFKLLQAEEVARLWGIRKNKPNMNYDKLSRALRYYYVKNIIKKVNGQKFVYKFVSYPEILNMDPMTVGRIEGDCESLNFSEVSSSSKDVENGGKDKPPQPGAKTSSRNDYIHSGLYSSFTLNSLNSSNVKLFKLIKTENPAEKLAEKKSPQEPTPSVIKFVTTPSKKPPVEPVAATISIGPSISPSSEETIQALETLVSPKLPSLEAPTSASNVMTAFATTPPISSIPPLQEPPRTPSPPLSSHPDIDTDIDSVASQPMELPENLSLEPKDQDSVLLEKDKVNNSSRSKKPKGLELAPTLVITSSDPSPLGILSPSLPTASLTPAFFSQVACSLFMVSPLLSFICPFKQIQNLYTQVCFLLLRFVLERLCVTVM
Outline: as §1

ETV2 = molecular target: T10, ETV2 (Homo sapiens, UniProt O00321 1-342); conditions: protein: recombinant; tags: N-terminal GST; dsDNA, one strand shown
T10 sequence: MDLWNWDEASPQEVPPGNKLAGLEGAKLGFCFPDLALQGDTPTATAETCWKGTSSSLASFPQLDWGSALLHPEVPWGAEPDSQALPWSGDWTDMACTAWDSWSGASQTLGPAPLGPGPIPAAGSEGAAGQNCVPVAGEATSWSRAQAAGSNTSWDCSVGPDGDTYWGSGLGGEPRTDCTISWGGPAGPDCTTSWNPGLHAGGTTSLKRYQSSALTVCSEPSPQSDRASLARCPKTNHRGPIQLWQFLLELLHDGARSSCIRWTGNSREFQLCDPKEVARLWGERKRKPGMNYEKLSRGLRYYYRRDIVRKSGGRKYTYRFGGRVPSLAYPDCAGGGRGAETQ
Outline: as §1

ELF3 = molecular target: T11, ELF3 (Homo sapiens, UniProt P78545 1-371); conditions: protein: recombinant; tags: N-terminal GST; dsDNA, one strand shown
T11 sequence: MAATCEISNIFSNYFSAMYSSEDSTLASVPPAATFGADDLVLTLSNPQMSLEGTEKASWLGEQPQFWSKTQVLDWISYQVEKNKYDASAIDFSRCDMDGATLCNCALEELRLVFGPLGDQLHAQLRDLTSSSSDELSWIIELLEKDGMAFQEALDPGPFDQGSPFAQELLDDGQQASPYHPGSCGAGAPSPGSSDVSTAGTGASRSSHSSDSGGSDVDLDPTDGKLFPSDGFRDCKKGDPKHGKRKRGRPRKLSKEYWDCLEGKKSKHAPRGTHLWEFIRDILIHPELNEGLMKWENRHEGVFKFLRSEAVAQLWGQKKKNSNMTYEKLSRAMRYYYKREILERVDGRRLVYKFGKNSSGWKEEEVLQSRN
Outline: as §1

ETV1 = ETV1 (Homo sapiens, UniProt P50549 1-477); conditions: protein: recombinant; tags: N-terminal GST; dsDNA, one strand shown
ETV1, sequence (P50549 whole entry): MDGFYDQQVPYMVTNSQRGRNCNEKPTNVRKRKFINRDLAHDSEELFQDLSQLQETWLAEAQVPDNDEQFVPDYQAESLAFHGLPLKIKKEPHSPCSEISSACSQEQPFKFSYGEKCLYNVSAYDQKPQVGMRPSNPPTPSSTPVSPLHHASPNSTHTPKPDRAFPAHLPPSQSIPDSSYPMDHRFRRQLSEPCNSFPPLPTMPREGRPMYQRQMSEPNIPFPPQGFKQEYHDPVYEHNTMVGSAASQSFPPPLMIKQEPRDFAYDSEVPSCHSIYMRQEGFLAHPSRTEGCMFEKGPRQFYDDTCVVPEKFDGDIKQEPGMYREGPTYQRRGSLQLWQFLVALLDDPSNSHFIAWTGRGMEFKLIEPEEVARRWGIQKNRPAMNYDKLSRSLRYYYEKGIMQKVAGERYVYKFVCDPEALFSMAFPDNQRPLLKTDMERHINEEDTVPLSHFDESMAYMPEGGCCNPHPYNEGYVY
Outline: as §1

With CCCTCA the binding signal (FLI1) was 1.28 fold enrichment (6-mer frequency, TF over GST control), the binding signal (ELK1) was 1.11 fold enrichment (6-mer frequency, TF over GST control) and the binding signal (GABPA) was 1.18 fold enrichment (6-mer frequency, TF over GST control). The binding signal (ERG) was 1.16 fold enrichment (6-mer frequency, TF over GST control), the binding signal (ELF1) was 1.19 fold enrichment (6-mer frequency, TF over GST control) and the binding signal (EHF) was 1.1 fold enrichment (6-mer frequency, TF over GST control). The binding signal (SPI1) was 1.12 fold enrichment (6-mer frequency, TF over GST control), the binding signal (SPIB) was 1.25 fold enrichment (6-mer frequency, TF over GST control) and the binding signal (ELK3) was 1.19 fold enrichment (6-mer frequency, TF over GST control). The binding signal (FEV) was 1.24 fold enrichment (6-mer frequency, TF over GST control), the binding signal (ETV5) was 1.18 fold enrichment (6-mer frequency, TF over GST control) and the binding signal (HSF1) was 1.03 fold enrichment (6-mer frequency, TF over GST control). For the same sequence, the binding signal (SPIC) was 1.06 fold enrichment (6-mer frequency, TF over GST control), the binding signal (ELF4) was 1.28 fold enrichment (6-mer frequency, TF over GST control) and the binding signal (ELK4) was 1.11 fold enrichment (6-mer frequency, TF over GST control). For the same sequence, the binding signal (ETV2) was 1.29 fold enrichment (6-mer frequency, TF over GST control), the binding signal (ELF3) was 1.17 fold enrichment (6-mer frequency, TF over GST control) and the binding signal (ETV1) was 1.19 fold enrichment (6-mer frequency, TF over GST control).
